Results filed as inconclusive are left out. Activity calls are given as the source filed them. The calls were made as follows: active = hit-call score of the fitted dose curve at least 0.9, where 1 is the maximum; inconclusive = response in the unintended direction; inactive = score below 0.9.
Assays:
[1] = target: Cellular tumor antigen p53 (Homo sapiens) (UniProt P04637); assay: TOX21_p53_BLA_p2_ratio: Tox21 HCT-116 p53 Agonism Beta-lactamase Assay, Ratio, Phase 2 (AID 2283592)
Method in brief: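 HCT116 cells carrying a p53-responsive beta-lactamase reporter were plated, incubated 5 h at 37C, then dosed with compounds in DMSO (217-fold dilution) for 16 h. CCF4-AM substrate was added for 2 h at room temperature; the 460/530 nm emission ratio gave gain-of-signal activity relative to DMSO.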

[2] = target: Cellular tumor antigen p53 (Homo sapiens) (UniProt P04637); assay: TOX21_p53_BLA_p3_ratio: Tox21 HCT-116 p53 Agonism Beta-lactamase Assay, Ratio, Phase 3 (AID 2283596)
Method in brief: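 HCT116 p53-bla cells (4000/well) given compound in DMSO (217-fold dilution) after 5 h, incubated 16 h at 37C. CCF4-AM substrate 2 h at room temperature; 460/530 nm emission ratio, gain fitted against DMSO.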

[3] = TOX21_p53_BLA_p4_viability: Viability Assessment in the Tox21 HCT-116 p53 Agonism Beta-lactamase Assay, Phase 4 (AID 2283597);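 also: hits lower the luminescence signal meaning cytotoxicity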
Method in brief: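 HCT116 p53-bla cells (4000/well) rested 5 h at 37C, then received compounds in DMSO (217-fold dilution) for 16 h at 37C, 5% CO2. CellTiter-Glo was added after the CCF4-AM read, and luminescence was read after 30 min at room temperature.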

[4] = target: Cellular tumor antigen p53 (Homo sapiens) (UniProt P04637); assay: TOX21_p53_BLA_p5_ratio: Tox21 HCT-116 p53 Agonism Beta-lactamase Assay, Ratio, Phase 5 (AID 2283599)
Method in brief: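 HCT-116 p53-bla cells (4000/well) plated 5 h, dosed with compound (217-fold DMSO dilution) for 16 h at 37 C; CCF4-AM substrate 2 h at room temperature. Activity is the 460/530 nm emission ratio (405 nm excitation), fitted in gain-of-signal direction versus DMSO.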

[5] = TOX21_p53_BLA_p5_viability: Viability Assessment in the Tox21 HCT-116 p53 Agonism Beta-lactamase Assay, Phase 5 (AID 2283600)
Method in brief: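 Cells were plated at 4000/well, rested 5 h at 37C, then given compounds in DMSO (217-fold dilution) for 16 h at 37C, 5% CO2. Following the CCF4-AM beta-lactamase read, CellTiter-Glo was added and luminescence was read after 30 min at room temperature.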

[6] = target: Cellular tumor antigen p53 (Homo sapiens) (UniProt P04637); assay: TOX21_p53_BLA_p4_ratio: Tox21 HCT-116 p53 Agonism Beta-lactamase Assay, Ratio, Phase 4 (AID 2283601)
Method in brief: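 HCT-116 p53 beta-lactamase reporter cells (4000/well) preincubated 5 h, then compound (217-fold dilution of DMSO stock) for 16 h at 37C. CCF4-AM substrate added 2 h at room temperature; 460/530 nm emission ratio fitted upward versus DMSO.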

Sequence of Cellular tumor antigen p53 (Homo sapiens) (P04637 whole entry, looked up): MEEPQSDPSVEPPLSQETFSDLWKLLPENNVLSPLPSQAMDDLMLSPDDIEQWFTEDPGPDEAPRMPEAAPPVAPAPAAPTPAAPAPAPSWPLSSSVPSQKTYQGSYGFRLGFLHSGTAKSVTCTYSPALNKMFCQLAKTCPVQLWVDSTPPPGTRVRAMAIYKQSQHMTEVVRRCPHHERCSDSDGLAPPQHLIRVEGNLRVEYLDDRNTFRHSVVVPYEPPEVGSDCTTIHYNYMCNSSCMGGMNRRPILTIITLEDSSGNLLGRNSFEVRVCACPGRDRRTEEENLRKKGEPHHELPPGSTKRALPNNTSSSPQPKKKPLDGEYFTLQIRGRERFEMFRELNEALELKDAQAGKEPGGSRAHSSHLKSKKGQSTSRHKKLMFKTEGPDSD

SMILES	outcome [1]	outcome [2]	outcome [3]	outcome [4]	outcome [5]	outcome [6]	AC50 [3]	AC50 [2]
N#CSc1ccc(N)c([N+](=O)[O-])c1	inactive	inactive	inactive	inactive	–	–	–	–
C1CSCCS1	inactive	inactive	inactive	inactive	inactive	–	–	–
CCCCCC(C)N (configuration not stated)	inactive	inactive	inactive	inactive	inactive	inactive	–	–
CN1CCN(c2c(F)cc3c(=O)c(C(=O)O)cn4c3c2OCN4C)CC1	inactive	inactive	inactive	inactive	–	–	–	–
CC(C)C(=O)O	inactive	inactive	inactive	inactive	inactive	–	–	–
COc1ccc(C2(C#N)CCC(C(=O)O)CC2)cc1OC1CCCC1 (configuration not stated)	inactive	inactive	inactive	inactive	inactive	–	–	–
Oc1ccc(C2CNCCc3c2cc(O)c(O)c3Cl)cc1 (configuration not stated)	inactive	inactive	inactive	inactive	–	–	–	–
C=N[C@@H](C(=O)N[C@@H]1C(=O)N2[C@@H]1SC(C)(C)[C@@H]2C(=O)O)c1ccccc1	inactive	inactive	inactive	inactive	inactive	inactive	–	–
Cc1c[nH]c2ccccc12	inactive	inactive	inactive	inactive	inactive	inactive	–	–
O=C(N=NC(=O)OCc1ccccc1)OCc1ccccc1	inactive	inactive	inactive	inactive	inactive	inactive	–	–
CC(=O)Oc1cc(C(F)(F)F)ccc1C(=O)O	inactive	inactive	inactive	inactive	inactive	inactive	–	–
N[C@H](C(=O)O)[C@@H](O)c1ccc(O)c(O)c1	inactive	inactive	inactive	inactive	inactive	inactive	–	–
CN1CCCN(C(c2ccccc2)c2ccc(Cl)cc2)CC1 (configuration not stated)	inactive	inactive	–	inactive	inactive	inactive	34.8 µM (active)	–
CCCCOC(=O)CCS	inactive	inactive	inactive	inactive	inactive	inactive	–	–
C=CCOC(=O)CCCCCCCC	inactive	inactive	inactive	inactive	inactive	inactive	–	–
Cc1cc(O)ccc1N	inactive	inactive	inactive	inactive	–	–	–	–
CN(C)CCC=C1c2ccccc2C=Cc2ccccc21	inactive	inactive	inactive	inactive	–	–	–	–
O=C(C(=O)c1ccco1)c1ccco1	inactive	inactive	inactive	inactive	inactive	–	–	–
CC(C)(C)C(=O)NCCCC(=O)O	inactive	inactive	inactive	inactive	inactive	inactive	–	–

SMILES	outcome [1]	outcome [2]	outcome [3]	outcome [4]	outcome [5]	outcome [6]	AC50 [3]	AC50 [2]
CNC(=O)[C@H](Cc1c[nH]c2ccccc12)NC(=O)[C@@H](CC(=O)NO)CC(C)C	inactive	inactive	inactive	inactive	inactive	inactive	–	–
CCN(CC)CCNC(=O)COc1ccc(OC)cc1	inactive	inactive	inactive	inactive	inactive	inactive	–	–
O=C[O][Al]([O]C=O)[O]C=O	inactive	inactive	inactive	inactive	inactive	–	–	–
CC(=O)N[C@@H](Cc1ccc(O)cc1)C(=O)O	inactive	inactive	inactive	inactive	–	–	–	–
Nc1nc2c(ncn2COC(CO)CO)c(=O)[nH]1	inactive	inactive	inactive	inactive	inactive	inactive	–	–
CCN(CC)CCC(=O)N1c2ccccc2Sc2ccc(C(F)(F)F)cc21	inactive	inactive	inactive	inactive	–	–	–	–
CC(Cc1cccc(C(F)(F)F)c1)NCCOC(=O)c1ccccc1 (configuration not stated)	inactive	inactive	inactive	inactive	inactive	inactive	–	–
O=C1c2ccccc2C(=O)c2c1ccc(O)c2O	inactive	inactive	inactive	inactive	inactive	inactive	–	–
NC(=O)Nc1nc2ccccc2[nH]1	inactive	inactive	inactive	inactive	inactive	inactive	–	–
Nc1cccc([N+](=O)[O-])c1	inactive	inactive	inactive	inactive	inactive	–	–	–
C[n+]1ccn(Cc2ccccc2)c1	inactive	inactive	inactive	inactive	inactive	inactive	–	–
Cc1ncsc1CCO	inactive	inactive	inactive	inactive	inactive	–	–	–
O=C(CN1CCNCC1)NC1CCCCC1	inactive	inactive	inactive	inactive	inactive	inactive	–	–
NS(=O)(=O)c1ccc(C(=O)O)cc1	inactive	inactive	inactive	inactive	inactive	inactive	–	–
Cc1ccnc2c1NC(=O)c1cccnc1N2C1CC1	inactive	inactive	inactive	inactive	inactive	inactive	–	–
COc1ccc(/C=C/C(=O)O)cc1	inactive	inactive	inactive	inactive	inactive	inactive	–	–
CN1CCC[C@@H]1CCO[C@](C)(c1ccccc1)c1ccc(Cl)cc1	inactive	inactive	inactive	inactive	inactive	inactive	–	–
[O-][n+]1ccccc1SSc1cccc[n+]1[O-]	inactive	–	inactive	inactive	inactive	inactive	–	9.52 µM (active)
ClC(Cl)Cl	inactive	inactive	inactive	inactive	inactive	inactive	–	–

Source: PubChem BioAssay (EPA / NIEHS)
